A selection: hits, their analogues and other compounds. The true share with any hit is near 2.7%.
pPAFAH inh – inhibitors of human plasma PAF acetylhydrolase (pPAFAH) | recombinant pPAFAH, FP-rhodamine probe fluorescence polarization | 1.5% of 330,000 active | inhibition, % at 3.39 µM | Q13093;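 active = inhibition above the mean inhibition across the screen plus 3 SD, cut at about 25% in these data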;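 note: inhibitors block binding of the rhodamine activity-based probe so polarization drops; 0% = enzyme with DMSO and 100% = wells lacking pPAFAH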
PAFAH1B3 inh – blocks human PAF acetylhydrolase 1B catalytic subunit 3; 0.28% of 340,000 active; inhibition, % at 3.39 µM; Q15102; recombinant PAFAH1B3, FP-rhodamine probe, fluorescence polarization;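 active = inhibition above the screen-wide average of all tested compounds plus 3 SD, cut at about 25% in these data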;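 note: 0% = enzyme with DMSO only and 100% = wells lacking PAFAH1B3 protein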
Target sequence (Q15102 whole entry, looked up): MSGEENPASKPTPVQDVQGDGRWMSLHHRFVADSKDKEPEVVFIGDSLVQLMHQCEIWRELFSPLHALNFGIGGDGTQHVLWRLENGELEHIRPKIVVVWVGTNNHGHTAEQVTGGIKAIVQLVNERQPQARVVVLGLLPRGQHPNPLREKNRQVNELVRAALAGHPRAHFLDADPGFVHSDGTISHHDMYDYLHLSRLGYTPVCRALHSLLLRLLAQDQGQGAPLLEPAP
TCR-CD3 inh – blocks the human TCR-CD3 interaction; AID 651800; inhibition, % at 9.4 µM; 0.37% of 360,000 active; TAMRA-labeled TCR probe fluorescence, biochemical; in the data active = inhibition above about 19%;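 note: recombinant mutant TCR 2C K166C tagged with TAMRA read by polarization; 0% = receptor in buffer alone and 100% = receptor with positive control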
PAFAH2 FP inh – PAFAH2 (human) inhibition. Q99487. recombinant PAFAH2, FP-rhodamine activity probe, fluorescence polarization. inhibition, % at 3.39 µM. 0.99% of 340,000 active;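 active = inhibition above the mean over all tested compounds plus 3 SD, cut at about 30% in these data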;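 note: inhibitors block probe labeling of enzyme so polarization drops; 0% = enzyme with DMSO and 100% = wells lacking PAFAH2 protein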
PAFAH1B2 inh – blocks human PAF acetylhydrolase 1b catalytic subunit 2 | P68402 | recombinant PAFAH1B2, FP-rhodamine activity probe, fluorescence polarization | inhibition, % at 3.39 µM | 1.2% of 340,000 active | AID 492953;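 active = inhibition above the mean of all tested compounds plus 3 SD, cut at about 24% in these data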;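 note: 0% = enzyme with DMSO and 100% = wells lacking PAFAH1B2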
Target sequence (P68402 whole entry, looked up): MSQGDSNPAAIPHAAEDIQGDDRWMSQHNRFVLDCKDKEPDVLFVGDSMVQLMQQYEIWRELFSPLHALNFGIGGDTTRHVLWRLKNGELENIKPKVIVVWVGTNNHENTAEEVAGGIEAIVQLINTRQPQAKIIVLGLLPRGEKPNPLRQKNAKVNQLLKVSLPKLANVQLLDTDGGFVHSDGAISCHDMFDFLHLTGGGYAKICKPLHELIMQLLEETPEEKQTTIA
* hit, by the source's call; x = not tested or not shown.

SMILES	pPAFAH inh	PAFAH1B3 inh	TCR-CD3 inh	PAFAH2 FP inh	PAFAH1B2 inh
CN(C)C(=O)CCc1ccc2c3c([nH]c2c1)[C@]1(CCC2CCCC2)[C@@H](C(=O)N2CCOCC2)C[C@H](CC(=O)NCC24CC5CC(CC(C5)C2)C4)C(=O)N1CC3	8.3	7.8	-3.6	1.9	2.2
CC(=O)c1ccc(NC(=O)C(C)O/N=C(\N)c2ccccc2)cc1 (stereo not given)	-8.4	14.5	3.9	-4.3	-0.8
CCCOc1ccc(NC(=O)CCC(=O)NC(C)c2ccccc2)cc1 (stereo not given)	0.7	7.0	-7.0	-2.5	10.3
O=C(O)c1cc(NS(=O)(=O)c2ccc3ccccc3c2)ccc1O	2.9	5.2	2.6	21.3	48.0*
COc1cccc(C(=O)NCC(c2ccc3c(c2)OCO3)N2CCN(c3ccc(F)cc3)CC2)c1 (stereo not given)	-3.6	1.1	1.1	1.1	-0.7
CN(c1cccnc1)c1ccc(NC(=O)Cc2c[nH]c3ccccc23)cc1-c1cccnc1F	x	x	8.7	x	x
COc1ccc(S(=O)(=O)N2CCCc3nc(-c4ccc(F)cc4)ccc32)cc1	x	x	6.6	x	x
COc1ccc(C(=O)CC(=O)Nc2ccc([N+](=O)[O-])cc2)cc1	27.1*	-33.9	-2.8	6.8	-8.5
COc1ccccc1N(Cc1ccccc1)S(=O)(=O)c1cccc(C(=O)O)c1	34.0*	8.1	-4.6	-2.5	7.1
O=C(OCC(O)C1OC(c2ccccc2)OC(COC(=O)c2ccccc2)C1O)c1ccccc1 (stereo not given)	x	x	3.6	x	x
COc1cc(/C=N/n2cnnc2)ccc1OCCSc1ccc(C)cc1	11.2	0.6	0.8	-0.4	24.4*
CC(=O)Nc1c(Cl)cc2c(c1Cl)C(=O)c1ccccc1-2	x	5.2	-3.8	4.9	0.9
Cc1ccccc1C(=O)Nc1nnc(S(=O)(=O)N2CCCCC2)s1	5.5	0.5	5.6	5.1	6.4
CCCCN(C(=O)c1cccc(-n2cccc2)c1)c1c(N)n(Cc2ccccc2)c(=O)[nH]c1=O	33.2*	-5.3	10.5	6.5	1.8
CCOC(=O)c1c(-c2ccc(OC)cc2)oc2ccc(O)cc12	31.4*	-6.5	0.8	-2.2	-0.1
CCCCCn1c(=O)[nH]c2cc(C(=O)NCCc3ccc(OC)c(OC)c3)ccc2c1=O	1.9	-1.4	2.3	-8.8	-1.2
O=C(COC(=O)CCS(=O)(=O)c1ccc(Cl)cc1)NCCc1ccc(Cl)cc1Cl	3.0	-4.8	0.6	-2.9	26.4*
N#CC1=C(N)SC(N)=C(C#N)C1c1ccoc1	68.4*	x	x	x	x
COc1ccc(N=C2NC(=O)/C(=C\C=C\c3ccco3)S2)cc1	x	6.1	4.9	22.6	2.8
COc1ccc(NS(=O)(=O)c2cc(N=Nc3c(O)[nH]c(=O)[nH]c3=O)ccc2Cl)cc1	16.8	3.1	-10.7	7.3	7.4
Cc1ccccc1NS(=O)(=O)c1ccc(C)c(C(=O)N2CCOCC2)c1	33.5*	3.9	4.0	-2.7	-1.1
Cc1ccc(C(=O)/C=C/c2ccc(-c3ccc(C)cc3)o2)cc1	25.7*	-5.9	1.6	-0.6	-2.5
CC(C)(C)[C@@H]1COC(=O)[C@H](Cc2ccc(F)cc2)C/C=C\C[C@@H](CC(=O)NCCO)C(=O)N1	2.5	3.6	-1.3	-0.3	31.9*
COCCOC(=O)c1c(C)oc2ccc(NS(=O)(=O)c3ccccc3)cc12	7.1	3.8	2.0	-0.7	-1.5
COC(=O)[C@]12C[C@H](CC(=O)N3CCN(C(=O)c4ccco4)CC3)C(=O)N(Cc3ccccc3)C1=C[C@H](C(C)C)O[C@@H]2C1CC1	x	x	5.9	x	x
SMILES	pPAFAH inh	PAFAH1B3 inh	TCR-CD3 inh	PAFAH2 FP inh	PAFAH1B2 inh
O=C(CSc1ccc(Cl)cc1)Nc1ccc(C2SCCS2)cc1	5.6	5.9	4.7	4.7	15.8
Cc1nc2ccccc2n1CCOc1ccc([N+](=O)[O-])cc1	29.6*	7.8	0.0	-3.1	5.8
Cc1ccc(S(=O)(=O)CCC(=O)OCC(=O)N2c3ccccc3NC(=O)C2(C)C)cc1	7.7	0.0	1.0	7.6	29.9*
Cc1ccc(SCCC(=O)OCC(=O)Nc2ccc(S(N)(=O)=O)cc2)cc1	12.2	-2.7	8.8	-7.0	24.2*
c1ccc(NCCc2ccccn2)cc1	x	4.9	6.2	6.2	4.3
CC(C)(C)NC(=O)CN(c1cccc([N+](=O)[O-])c1)S(=O)(=O)c1ccccc1	0.1	x	6.2	x	x
Cc1cc(C(=O)NN=C2CCCCCCC2)c2ccccc2n1	2.9	4.7	2.1	9.2	6.0
O=C1C(Cl)=C(NCCN2CCCCC2)C(=O)c2ccccc21	7.2	29.2*	x	-1.1	3.3
COc1ccc(C)cc1NC(=O)c1ccc(NS(=O)(=O)c2cccs2)cc1	32.2*	-4.2	4.4	5.8	-2.1
CCOCCn1cnc2sc(C(=O)NCCCN3CCOCC3)c(C)c2c1=O	3.5	0.9	8.3	11.7	7.5
O=C(O)c1ccc(S(=O)(=O)c2ccc3c(c2)C(=O)N(NC(=O)c2ccc(O)cc2)C3=O)cc1	0.4	4.4	2.8	2.1	3.8
CCC(=O)NC(c1ccc(C)cc1)c1cc([N+](=O)[O-])c2cccnc2c1O (stereo not given)	32.1*	6.6	1.8	9.1	1.9
C[C@@H]1O[C@@H](OC[C@H]2O[C@@H](Oc3cc(O)c4c(=O)cc(-c5ccc(O)c(O)c5)oc4c3)[C@H](O)[C@@H](O)[C@@H]2O)[C@H](O)[C@H](O)[C@H]1O	15.3	87.1*	x	23.0	75.3*
O=C(N/N=C/c1cn(-c2ccccc2)nc1-c1cc2ccccc2o1)c1ccccc1Br	-9.0	-0.1	-1.1	-58.8	-2.2
NS(=O)(=O)c1cccc(NC(=O)CNC(=O)CC23CC4CC(CC(C4)C2)C3)c1	4.3	3.2	1.9	1.5	13.0
CC1(C)C(=O)Nc2ccccc2N1C(=O)COC(=O)Cc1ccc(Cl)c(Cl)c1	19.6	8.6	-10.4	7.7	28.4*
CC(C)(C)N/N=C1\CC(c2ccccc2)Oc2ccccc21 (stereo not given)	2.0	2.4	7.5	0.3	0.9
O=S(c1ccccc1)C(c1ccccc1)c1ccccc1 (stereo not given)	x	13.3	-2.3	4.5	24.2*
Nc1ccc(C(=O)O)c(O)c1	12.1	1.7	-5.2	-7.8	3.4
CC1CCN(CC(=O)Nc2ccc(S(=O)(=O)N3CCC(C)CC3)cc2)CC1	-0.9	8.1	5.8	-4.3	28.6*
Cc1ccc(C(=O)NN2C(=O)c3ccc(S(=O)(=O)c4ccc(C(=O)O)cc4)cc3C2=O)cc1	-0.7	3.1	7.2	5.1	24.2*
O=C(Nc1ccccc1)Nc1ccccc1-n1ccnc1	2.7	9.0	-2.1	4.3	3.7
CCOc1ccc2nc(SCC(=O)NC(=O)NCc3ccco3)sc2c1	25.9*	5.9	4.9	-5.0	-20.3
Cc1ccccc1-c1nc(S(=O)(=O)c2ccccc2)c(NCCN2CCOCC2)o1	x	x	-3.3	x	x
CCCN1CNC(=S)N(Cc2ccccc2)C1	0.3	3.9	-3.7	5.2	1.9
CSc1ccc(Oc2cccc3c2S(=O)(=O)N(C2CC2)C[C@@H](COCc2ccccc2)O3)cc1C	x	x	10.4	x	x
Cc1nn(-c2ccccc2)c(C)c1NC(=O)COC(=O)CC(C)c1ccccc1 (stereo not given)	27.4*	5.2	8.8	8.5	6.2
O=C(/C=C/c1ccc(F)cc1)NC(=S)NNC(=O)[C@H]1C[C@@H]1c1ccccc1	5.8	3.7	0.3	-0.4	59.3*
